Source: PubChem BioAssay (National Center for Advancing Translational Sciences (NCATS))
Pf growth 48h: inhibits P. falciparum growth in the first generation, 48 h; Potency, µM (top dose mostly 28.7 µM), without a hit: at the top dose activity change, negative = inhibition, most hits filed as inhibitors; P. falciparum luciferase growth in erythrocytes, 48 h; AID 504832; 310,000 tested, 5.9% active; also: potency is read from the fitted curve at half-maximal effect; % is scaled to controls: 0 for no effect and ±100 for the full control effect
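Cell-based growth assay: transgenic P. falciparum expressing firefly luciferase, cultured in red cells within RPMI 1640 containing 0.5% w/v Albumax, 24 mM bicarbonate and gentamycin. A drop in luciferase activity indicates inhibition.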
Pf growth 96h: P. falciparum growth inhibition at 96 hours | P. falciparum luciferase reporter growth, 96 h | Potency, µM (titrated, usually from 28.7 µM), for inactives: at the highest dose activity change, negative = inhibition, hits mostly inhibitors | 320,000 tested, 6.9% active | AID 504834; also: potency is read from the fitted curve at half-maximal effect; % is scaled to controls: 0 for no effect and ±100 for the full control effect
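Cell-based qHTS: luciferase-tagged P. falciparum in erythrocytes (2% hematocrit, 0.05% parasitemia final) incubated with compounds for 96 hours, 37 C, 5% CO2; luciferase detection reagent then added and luminescence measured.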
SARS PLpro yeast: inhibitors of SARS-CoV papain-like protease in yeast | AID 485353 | Potency, µM (top dose mostly 32.9 µM), for the others: top-dose activity, positive = growth rescue, usual class: activators | 330,000 tested, 0.19% active | S. cerevisiae expressing SARS-CoV PLpro, growth rescue; calls by dose curve; also: potency is read from the fitted curve at half-maximal effect; 0% is about no effect; nearly all actives have a fitted effect of over 55% in size
Cycloheximide cs: counter-screen hit for Shiga toxin inhibitors, cycloheximide. cell reporter, cycloheximide protein synthesis inhibition counterscreen. max response, %. 300,000 tested, 12% active. AID 2314; in the data active = max response mostly above about 13%, no sharp cut-off; inactive = mostly below about 14%; also: read at 38.3 µM for the half of the compounds with a filed dose; 0% is about no effect
Shiga toxin inh: Shiga toxin inhibition. Vero cells, Shiga toxin protein synthesis inhibition reporter. AID 2315. inhibition, % at 38.7 µM. 290,000 tested, 9.2% active; in the data active = inhibition mostly above about 28%, no sharp cut-off; inactive = mostly below about 43%; also: 0% is about no effect
NS1 inh: inhibitors of influenza NS1 protein function. AID 2326. Potency, µM (highest dose often 46.1 µM), inactives show at the highest dose activity, positive = more growth. 270,000 tested, 0.4% active; calls by dose curve; also: potency is read from the fitted curve at half-maximal effect; actives are rising curves; nearly all actives have a fitted effect of over 50% in size
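Growth recovery, yeast-based: influenza A NS1 expressed in S. cerevisiae causes slow growth, and suppressors are detected by OD600. The parent strain without NS1 is used as positive control.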
* hit, by the source's call; i = inactive; ? = inconclusive; . = no result given; + = active, no number; [ ] = remark or other dose. Rows were chosen to be rich in hits. Some 21% of all compounds tested hit in one or more screens of this group. Unless noted, calls follow the shape of the dose curve; as a rule, active = well fitted inhibition curve with a large enough effect; inconclusive = small, poorly fitted or top-dose-only effect, or another doubt; inactive = no such curve, though single readings can be large or run the other way.

SMILES	Pf growth 48h	Pf growth 96h	SARS PLpro yeast	Cycloheximide cs	Shiga toxin inh	NS1 inh
CCc1cc2cc(C(=O)Nc3ccccc3F)sc2s1	204%	9.3µM*	-3%	30*	97*	4%
Cc1ccccc1NC(=O)C(C)N1C(=O)c2ccccc2C1=O (stereo not given)	-11%	2.9µM*	6%	1	.	?
COC(=O)C1=C(C)N(Cc2ccccc2)C(=NCCCCO)N[C@H]1c1ccccc1	41%	?	1%	-1	-5	-4%
Cc1ccccc1N(CC(=O)NC1CCCCC1)C(=O)CNC(=O)c1cccs1	-23%	-3%	0%	-2	-3	9%
O=C(CSc1ccc2ccccc2n1)N/N=C/c1ccccc1O	?	18%	-6%	32*	60*	-5%
CC1(C)C(=O)OC(/C=C\c2cccc([N+](=O)[O-])c2)C(C)(C)C1=O (stereo not given)	14%	89%	-1%	-3	7	-1%
O=[N+]([O-])c1ccc(N/N=C/c2c[nH]c3ccccc23)cc1	-23%	?	-15%	26*	61*	-54%
CCOc1ccc(NC(=O)CN(C)C(=O)c2cc(C)nc3ccccc23)cc1OCC	15µM*	?	0%	.	.	.
CCCCNC(=O)C(=O)NCC1CCCN1S(=O)(=O)c1cccs1 (stereo not given)	?	?	-2%	.	.	.
CC(C)c1cc2c(c(O)c1O)[C@@]1(C(=O)O)CCCC(C)(C)[C@@H]1CC2	.	.	.	4	11	.
CC[n+]1c(/C=C/Nc2ccccc2)oc2ccc(OC)cc21	?	15%	0%	12	41	-2%
C=CCN1c2ccccc2[C@]23C[C@@H](C(=O)OC)N(C(=O)C4CCC4)C2=NC(C(=O)OC)=C(C(=O)OC)[C@H]13	-7%	34%	-4%	-3	-3	-4%
CCCCc1ccc(NC(=O)Nc2cccnc2)cc1	?	35%	-5%	76*	153*	-78%
COC(=O)c1ccc(N2CCC(C)CC2)c(N)c1	.	-97%	0%	38*	45	-9%
COc1ccc(C2c3[nH]c4ccccc4c3C[C@H]3C(=O)N(c4ccccc4C(=O)N4CCC[C@H]4C(=O)O)C(=O)N23)cc1 (stereo not given in full)	9.3µM*	?	4%	7	-4	18%
Cc1cccc(C(=O)Nc2ccc(N3CCN(S(C)(=O)=O)CC3)cc2)c1	98%	35%	1%	22*	73*	1%
O=C1c2ccccc2C(=O)N1CCSC(=S)N1CCOCC1	72%	11%	3%	26*	51	7%
Cc1cc(C(=O)CN2C(=O)c3ccccc3S2(=O)=O)c(C)n1-c1ccccc1	-21%	111%	-3%	0	-17	2%
Cn1cnnc1SCC(=O)NNC(=O)c1ccc([N+](=O)[O-])cc1	.	.	17%	.	.	.
CCCCn1c(N)c(N(Cc2ccccc2OC)C(=O)COc2ccc(F)cc2Cl)c(=O)[nH]c1=O	-6%	?	-3%	-1	2	-4%
CCOc1ccccc1NC(=O)C1=C(C)NC(=S)NC1c1cccs1 (stereo not given)	-23%	-16%	0%	6	-2	12%
COc1ccccc1CN1CN(S(=O)(=O)c2ccccc2)c2nc3ccccc3nc21	?	?	4%	31*	110*	12%
COC(CNC(=O)C1CCC(CNS(=O)(=O)c2c(C)cc(C)cc2C)CC1)OC (stereo not given)	-16%	2%	0%	-3	-5	-5%
CCOC(=O)c1nnn(-c2nonc2N)c1CN1CCCC1	-13%	0.66µM*	-4%	1	-6	-42%
CSc1ccccc1-c1nnc(-c2ccc(Cl)c(Cl)c2)o1	37%	?	1%	19	5	-3%
SMILES	Pf growth 48h	Pf growth 96h	SARS PLpro yeast	Cycloheximide cs	Shiga toxin inh	NS1 inh
COc1ccc(-c2csc(Nc3ccccc3)n2)cc1	55%	52%	-3%	29*	97*	4%
COCCn1nnnc1C(c1cccs1)N1CCN(c2cc(C)ccc2C)CC1 (stereo not given)	13µM*	?	-4%	-1	11	-31%
CCCCn1c(N)c(N(CC(C)C)C(=O)CC2CCCC2)c(=O)[nH]c1=O	?	-4%	-1%	.	.	.
CCOCCOc1cccc(C(=O)NC(c2ccccc2)c2ccccc2)c1	?	2.1µM*	-4%	-1	-8	7%
COc1ccc(CNC(=O)C2CC(c3ccccc3[N+](=O)[O-])=NO2)cc1 (stereo not given)	5%	36%	?	29*	65*	10%
COc1cccc(-c2c(C(=O)N/N=C(\C)COc3ccccc3)nnn2-c2nonc2N)c1	4%	3%	2%	-3	-5	-4%
CCOC(=O)c1nnsc1Nc1ccc(C)c(C)c1	4%	0%	-1%	43*	59*	.
CC(C)c1ccc(NC(=S)NCc2ccc3c(c2)OCO3)cc1	-17%	-30%	-14%	12	36	.
N/C(=N\OC(=O)c1ccc(Cl)c(Cl)c1)c1cccc(CSc2ccccn2)c1	56%	73%	1%	29*	62*	3%
Cc1ccc(NC(=O)COC(=O)C2=COCCO2)c([N+](=O)[O-])c1	21%	-2%	-1%	26*	38	-3%
O=S(=O)(Nc1ccc(N2CCCCC2)cc1)c1ccccc1F	?	?	0%	16*	36	1%
C[C@@H]1CCC[C@H](C)N1	11%[12.8 µM]	0%[12.8 µM]	.	.	.	.
COc1ccccc1N(C)S(=O)(=O)c1ccc(C(=O)OCC(=O)N2CCCCCC2)cc1	29%	?	-1%	6	-19	.
CC(CNC(=O)c1ccc(C(C)(C)C)cc1)CN(C)C (stereo not given)	-16%	93%	-7%	16	11	35%
CCC(C)(C)n1c(=O)[nH]c2c(c1=O)CCC2	10%	.	-3%	-2	-11	5%
Cn1cc(SCC(=O)Nc2nc3ccccc3s2)c2ccccc21	-2%	23%	-26%	29*	24	-67%
CC(C)c1ccc(C2c3[nH]c4ccccc4c3C[C@H]3C(=O)N(c4ccccc4C(=O)N4CCC[C@@H]4C(=O)O)C(=O)N23)cc1 (stereo not given in full)	9.3µM*	8.3µM*	4%	-1	8	11%
Nc1nc(CCl)nc(Nc2ccccc2)n1	-29%	-55%	-5%	36*	71*	.
COc1ccc(N/C(=C(/C(Cl)=C(Cl)Cl)[N+](=O)[O-])n2nnc3ccccc32)cc1OC	.	15µM*	15%	4	2	11%
CCOc1ccc(/C=N/Nc2ccccn2)cc1OC	204%	105%	3%	39*	110*	.
COc1ccc(-c2c(C3C4C=CCCC4(C)C(=O)N3Cc3ccccc3)ccc3ccccc23)cc1 (stereo not given)	.	.	.	103*	+	.
CCOC(=O)c1ccc(N2C(=O)C=CC2=O)cc1	22%	.	-27%	7	-12	-138%
O=C(CSc1nnc(-c2ccc(F)cc2)o1)N1CCCCC1	75%	-1%	-1%	27*	67*	3%
